MK inhibit – inhibitors of Streptococcus pneumoniae mevalonate kinase; actives 0.48% (n = 65,000); inhibition, % at 10 µM; purified MK, PK/LDH-coupled NADH absorbance 340 nm;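 active = ranked among the strongest by inhibition in the single 10 µM screen, a fixed top-ranked set picked for dose follow-up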
Abs 340nm – absorbance at 340 nm; compound absorbance at 340 nm, fold over control; fold change at 10 µM; 65,000 tested, under 10 active; AID 708;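 active = at 10 µM dose, initial 340 nm absorbance at least 2 fold that of control wells; inactive = change under 2 fold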;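 note: initial absorbance extrapolated from kinetic A340 decline of NADH oxidation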
NADH coupling – inhibition of NAD/NADH coupling enzymes, library profiling. coupled PK/LDH NADH assays, four targets. IC50, µM (highest dose often 10 µM). actives 0.02% (n = 65,000). AID 774;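 active = single-dose screening hits from any of four coupled enzyme assays that gave an IC50 when retested across doses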;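 note: the DPM-DC format reads NADH fluorescence rather than 340 nm absorbance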
Autofluor 339 – intrinsic fluorescence of library compounds, ex339/em460 – biochemical, MLSMR library, data from DPM-DC assay, artefact control, profiling panel; compound autofluorescence, ex339/em460 nm, NADH buffer; hits give high values; 1 = no-compound wells, NADH background; fluorescence fold increase at 10 µM; actives 5.5% (n = 65,000); AID 709;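 active = at 10 µM, mean starting fluorescence two-fold or more over control wells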;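 note: signal is the first read of a kinetic run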
Spn PMK inh – inhibitors of Streptococcus pneumoniae phosphomevalonate kinase. purified PMK, PK/LDH-coupled NADH absorbance 340 nm. inhibition, % at 10 µM. actives 0.49% (n = 65,000);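 active = top-ranked compounds by inhibition in the single 10 µM screen, taking a fixed number of the strongest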
DPM-DC inhibit – blocks S. pneumoniae diphosphomevalonate decarboxylase. purified DPM-DC, PK/LDH coupled NADH fluorescence. calls only at 10 µM. actives 0.49% (n = 65,000). AID 556;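 active = the 320 compounds with the highest percent inhibition in the single-dose primary screen, excluding strongly autofluorescent ones, cut at about 32% in these data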;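 note: kinetic rate of NADH fluorescence loss reporting ADP formed by the decarboxylase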
A number is an active result. Hits are enriched below; roughly 6.5% of the tested compounds scored in any of these assays.

CCOc1nc(Nc2ccc(-c3nc4ccccc4o3)cc2)nc(N2CCOCC2)n1 was read as MK inhibit inactive, Abs 340nm inactive, NADH coupling inactive, Autofluor 339 4.76 and Spn PMK inh inactive.
COc1ccc(S(=O)(=O)N2CCN(C(=O)CCC3CCCC3)CC2)cc1 was read as MK inhibit inactive, Abs 340nm inactive, NADH coupling inactive, Autofluor 339 inactive, Spn PMK inh inactive and DPM-DC inhibit inactive.
For CC(=O)c1ccc(N2CCN(c3ccc(C(F)(F)F)cn3)CC2)cc1 the results were MK inhibit inactive, Abs 340nm inactive, NADH coupling inactive, Autofluor 339 inactive, Spn PMK inh 40 and DPM-DC inhibit inactive.
For COC(=O)Cc1cc(=O)[nH]c(/N=C(/NC(=O)c2ccccc2)Nc2ccccc2C)n1 the results were MK inhibit inactive, Abs 340nm inactive, NADH coupling inactive, Autofluor 339 inactive, Spn PMK inh inactive and DPM-DC inhibit inactive.
Screening CC(=O)N=c1c(C#N)cc2c(=O)n3cccc(C)c3nc2n1CC(C)C returned MK inhibit inactive, Abs 340nm inactive, NADH coupling inactive, Autofluor 339 3.9 and Spn PMK inh inactive.
CN1CCCc2cc3c(C(F)(F)F)cc(=O)oc3nc21 was read as MK inhibit inactive, Abs 340nm inactive, NADH coupling inactive, Autofluor 339 2.21 and Spn PMK inh inactive.
Screening COc1ccc(N2C(=O)C3CCCN3C2c2ccccc2Cl)cc1 (stereo not given) returned MK inhibit inactive, Abs 340nm inactive, NADH coupling inactive, Autofluor 339 inactive, Spn PMK inh inactive and DPM-DC inhibit inactive.
For O=C(CSc1nc2cc(Cl)ccc2s1)N1CCN(C(=O)c2ccco2)CC1 the results were MK inhibit inactive, Abs 340nm inactive, NADH coupling inactive, Autofluor 339 inactive, Spn PMK inh inactive and DPM-DC inhibit inactive.
Screening O=C(NCc1cccs1)C1CCCN(c2nc3ccccc3o2)C1 (stereo not given) returned MK inhibit inactive, Abs 340nm inactive, NADH coupling inactive, Autofluor 339 inactive, Spn PMK inh 25 and DPM-DC inhibit inactive.
For COC(=O)c1ccccc1NC1OC(=O)c2ccccc21 (stereo not given) the results were MK inhibit inactive, Abs 340nm inactive, NADH coupling inactive, Autofluor 339 3, Spn PMK inh inactive and DPM-DC inhibit inactive.
For O=c1c2ccccc2c2ccccc2c(=O)n1Cc1ccco1 the results were MK inhibit inactive, Abs 340nm inactive, NADH coupling inactive, Autofluor 339 inactive, Spn PMK inh inactive and DPM-DC inhibit inactive.
Screening COc1ccc(N/C(C)=C2/C(=O)C(=O)N(CCO)C2c2ccc(Br)cc2)cc1 (stereo not given) returned MK inhibit inactive, Abs 340nm inactive, NADH coupling inactive, Autofluor 339 inactive, Spn PMK inh inactive and DPM-DC inhibit inactive.
`O=C(Nc1ccc(F)cc1)C1CCCCC1` gave MK inhibit inactive, Abs 340nm inactive, NADH coupling inactive, Autofluor 339 inactive, Spn PMK inh inactive and DPM-DC inhibit inactive.
`Cn1cnc2cc(NS(=O)(=O)c3ccc(Br)cc3)ccc21` gave MK inhibit inactive, Abs 340nm inactive, NADH coupling inactive, Autofluor 339 inactive, Spn PMK inh inactive and DPM-DC inhibit inactive.
`CCN(C(=O)c1coc(=O)c(Br)c1)c1ccc2c(c1)OCO2` gave MK inhibit inactive, Abs 340nm inactive, NADH coupling inactive, Autofluor 339 3.4 and Spn PMK inh inactive.
For CC(C)C1N=C2c3ccccc3N=C(SCC#N)N2C1=O (stereo not given) the results were MK inhibit inactive, Abs 340nm inactive, NADH coupling inactive, Autofluor 339 2.6, Spn PMK inh inactive and DPM-DC inhibit inactive.
CCOC(=O)Cc1c(C)nc(-c2ccccc2)[nH]c1=O was read as MK inhibit inactive, Abs 340nm inactive, NADH coupling inactive, Autofluor 339 inactive, Spn PMK inh inactive and DPM-DC inhibit inactive.
COc1ccc(-c2cn3cccnc3n2)cc1NC(=O)c1ccc(Br)o1 was read as MK inhibit inactive, Abs 340nm inactive, NADH coupling inactive, Autofluor 339 5.29 and Spn PMK inh inactive.
Screening CN1CCN(CCCNC(=O)Cn2ncc3c4ccccc4n(C)c3c2=O)CC1 returned MK inhibit inactive, Abs 340nm inactive, NADH coupling inactive, Autofluor 339 inactive, Spn PMK inh inactive and DPM-DC inhibit inactive.
Screening Nc1cc(N)nc(SCC(=O)NCC2CCCO2)n1 (stereo not given) returned MK inhibit inactive, Abs 340nm inactive, NADH coupling inactive, Autofluor 339 inactive, Spn PMK inh inactive and DPM-DC inhibit inactive.
`COc1ccc(-c2cc3nc(C)c(CCC(=O)N4CCCCC4)c(C)n3n2)c(OC)c1` gave MK inhibit inactive, Abs 340nm inactive, NADH coupling inactive, Autofluor 339 inactive, Spn PMK inh 40.0 and DPM-DC inhibit inactive.
Screening N#Cc1nc(COc2ccccc2)oc1N1CCN(c2cccc(Cl)c2)CC1 returned MK inhibit inactive, Abs 340nm inactive, NADH coupling inactive, Autofluor 339 inactive, Spn PMK inh inactive and DPM-DC inhibit inactive.
For O=C(Nc1ccc(F)cc1)N(CCCN1CCOCC1)Cc1cc2cc3c(cc2[nH]c1=O)OCCO3 the results were MK inhibit inactive, Abs 340nm inactive, NADH coupling inactive, Autofluor 339 3.2 and Spn PMK inh inactive.
Screening Clc1c(CSc2nc3ccccc3o2)nc2ccccn12 returned MK inhibit inactive, Abs 340nm inactive, NADH coupling inactive, Autofluor 339 inactive, Spn PMK inh inactive and DPM-DC inhibit inactive.
Screening O=C(CCN1CCc2ccccc2C1)Nc1ccccc1 returned MK inhibit inactive, Abs 340nm inactive, NADH coupling inactive, Autofluor 339 inactive, Spn PMK inh inactive and DPM-DC inhibit inactive.
For O=C1c2ccccc2NC(c2ccccc2)N1c1ccc(O)cc1 (stereo not given) the results were MK inhibit inactive, Abs 340nm inactive, NADH coupling inactive, Autofluor 339 inactive, Spn PMK inh inactive and DPM-DC inhibit inactive.
CC1(C)Cc2c(c(-c3ccccc3)nc3[nH][nH]c(=O)c23)CO1 was read as MK inhibit inactive, Abs 340nm inactive, NADH coupling inactive, Autofluor 339 inactive, Spn PMK inh inactive and DPM-DC inhibit inactive.
`CCOC(=O)N1CCN(C(=O)c2cccn3c(=O)c4sccc4nc23)CC1` gave MK inhibit inactive, Abs 340nm inactive, NADH coupling inactive, Autofluor 339 2.5 and Spn PMK inh inactive.
Screening O=C(CSc1nc2ccccc2c(=O)[nH]1)Nc1ccc(S(=O)(=O)N2CCCC2)cc1 returned MK inhibit inactive, Abs 340nm inactive, NADH coupling inactive, Autofluor 339 inactive, Spn PMK inh inactive and DPM-DC inhibit inactive.
`COc1ccc2c(c1)c1ncnc(N3CCN(Cc4ccc5c(c4)OCO5)CC3)c1n2C` gave MK inhibit inactive, Abs 340nm inactive, NADH coupling inactive, Autofluor 339 3.2, Spn PMK inh inactive and DPM-DC inhibit inactive.
`Cc1cc(N2CCCC2=O)cc(C)c1CN1C(=O)c2ccccc2C1=O` gave MK inhibit inactive, Abs 340nm inactive, NADH coupling inactive, Autofluor 339 inactive, Spn PMK inh inactive and DPM-DC inhibit inactive.
